Assay results as given in PubChem BioAssay AID463173 (ICCB-Longwood Screening Facility, Harvard Medical School, 2010).
Among all 52,000 compounds or so, about 1,700 (3.3%) were called active. Rule as the data show it: active = survival mostly below about 52% (no sharp cut-off); inactive = mostly above about 56%. Only a selection was taken, and actives are over-represented in it overall.

System: Wild type
Assay: S. aureus survival, RN4220 and DeltatarO strains – OD600, teichoic acid synthesis inhibitors, primary screen (AID 463173)
Settings: S. aureus RN4220 wild type/DeltatarO growth, OD600, 18 h, hits give low values, screened at 18.75 µg/mL (by protocol)

Row | Structure (SMILES) | survival
1 | Cn1c(C=Nc2ccc(Cl)cc2)nc2ccccc21 | 111% (inactive)
2 | Cc1ccc(CNC(=O)CSc2c(C(C)C)cnc3c2c(=O)n(C)c(=O)n3C)cc1 | 58% (inactive)
3 | CC(C)OC(=O)CSc1nnc(CNc2ccc(F)cc2)n1C1CCCCC1 | 108% (inactive)
4 | COc1cccc(NS(=O)(=O)c2ccc3c(c2)[C@H]2C=CC[C@H]2[C@@H](c2ccccc2Cl)N3)c1 | 131% (inactive)
5 | COc1ccccc1/C=C/c1nc2ccccc2n1C(C)C | 2% (active)
6 | Cc1cc(C)c(NC(=O)Cn2c(=O)n(CCC(=O)N3CCc4ccccc4C3)c(=O)c3ccccc32)c(C)c1 | 83% (inactive)
7 | COCCNC(=O)CSc1nc2cc3c(cc2c(=O)n1CCCCCC(=O)NCc1ccc(OC)cc1)OCO3 | 63% (inactive)
8 | COc1ccc(C2c3c(n(C)c4ccccc34)C(=O)N2CC(=O)Nc2ccc(F)cc2)cc1 (stereo not given) | 81% (inactive)
9 | Cc1ccc(N2CCN(c3cc(C)nc4c(-c5ccc(Cl)cc5)c(C)nn34)CC2C)cc1 (stereo not given) | 14% (active)
10 | CSc1nc(C)cc(Nc2cccc(C(=O)O)c2)n1 | 87% (inactive)
11 | CCc1ccc(NC(=O)CC2C(=O)N(c3cccc(C)c3)C(=O)N2Cc2cccs2)cc1 (stereo not given) | -3% (active)
12 | O=C(Nc1ccc(Br)cc1)c1ccc(F)c(S(=O)(=O)NC2CCCCCC2)c1 | 56% (inactive)
13 | Cc1ccc(-c2nc3c(C)cccn3c2Nc2ccccc2C)s1 | -2% (active)
14 | COc1ccccc1C(=O)Nc1ccc(-c2cc(C(F)(F)F)nn2-c2ccccc2)cc1 | 39% (inactive)
15 | COc1ccc(Cn2c(CNS(=O)(=O)c3ccc(Cl)s3)nc3cccnc32)cc1 | 78% (inactive)
16 | COc1cc(NC(=O)CCc2c(C)n(C)c3cc(-c4ccccc4C)nn3c2=O)cc(OC)c1OC | 130% (inactive)
17 | COc1cc(OC)c(NC(c2nnc(-c3ccccc3)o2)c2ccc(F)cc2Cl)cc1Cl (stereo not given) | 66% (inactive)
18 | COc1ccc(-c2noc(=O)n2Cc2ccccc2)cc1 | 128% (inactive)
19 | CCN1CCN(CCCNC(=O)c2cc3c(s2)-c2c(C)cccc2OC3)CC1 | 87% (inactive)
20 | O=C(CSc1nc2c([nH]c3ccccc32)c(=O)n1-c1ccccc1)c1ccccc1 | 73% (inactive)

Row | Structure (SMILES) | survival
21 | COc1ccccc1C(=O)Nc1ccccc1OCc1cc(=O)n2c(C)csc2n1 | 81% (inactive)
22 | COCCn1c(C)cc(O)c(C(c2ccccc2)N2CCN(CCO)CC2)c1=O (stereo not given) | 0% (active)
23 | Cc1oc(-c2ccc(Cl)cc2)nc1Cn1c(=O)cc(C)c2c(C)nn(-c3ccccc3)c21 | 83% (inactive)
24 | Cc1cccc(Cn2c(=O)n3nc(-c4ccccc4)nc3c3ccccc32)c1 | -24% (active)
25 | CCc1nn(CC(=O)NCc2cccc(OC)c2)c(=O)c2cc3cc(F)ccc3n12 | 69% (inactive)
26 | COc1cccc(NC(=O)CSc2nccn2C2CCCC2)c1 | 73% (inactive)
27 | CCCCn1c(NCc2ccc(OC)cc2O)nc2ccccc21 | 88% (inactive)
28 | CCn1c(=O)c2cc(C(=O)N3CCN(c4cccc(OC)c4)CC3)sc2c2ccccc21 | 69% (inactive)
29 | COc1ccc2c(c1)c1c(c(=O)n(Cc3ccccc3)c(=O)n1CC(=O)Nc1ccccc1F)n2C | 129% (inactive)
30 | CSc1ccc(-c2nc3cc(C)ccn3c2Nc2ccc(C)cc2)cc1 | 87% (inactive)
31 | CCOC(=O)c1cnc2c(CC)cccc2c1NCCO | 116% (inactive)
32 | COc1cccc(C(=O)NC2CCCC2)c1 | 103% (inactive)
33 | Cc1cccc(NC(=O)Cn2nnc(C(=O)Nc3ccccc3Br)c2N)c1C | 0% (active)
34 | Cc1ccc(N2CCN(C(=O)c3c(C)oc4ncnc(N5CCOCC5)c34)CC2)c(C)c1 | 83% (inactive)
35 | CCOc1ccc(CNC(=O)CSc2c3c(nc4ccc(Cl)cc24)CCCC3)cc1 | 84% (inactive)
36 | COc1cc(C(=O)Nc2c(C(=O)Nc3ccccc3F)oc3ccccc23)cc(OC)c1OC | 68% (inactive)
37 | O=C(NCC(c1cccnc1)N1CCN(Cc2ccccc2)CC1)C(=O)Nc1cccc(F)c1 (stereo not given) | 114% (inactive)
38 | Cc1cccc(N2CCN(C(=O)Cc3c(C(=O)O)c(C)cn3C)CC2)c1C | 70% (inactive)
39 | O=C(CSc1c2c(nc3cc(Cl)ccc13)CCCC2)N1CCN(c2ccccc2F)CC1 | 69% (inactive)
40 | COc1ccc(C(CC(=O)Nc2cc(Cl)c(OC)cc2OC)N2Cc3ccccc3C2=O)cc1 (stereo not given) | -3% (active)

Row | Structure (SMILES) | survival
41 | Cc1ccccc1OCC(O)Cn1c(=N)n(CCN2CCCCC2)c2ccccc21 (stereo not given) | 76% (inactive)
42 | Cc1ccc(Cl)cc1N1CCN(c2nc3ccc(C(=O)c4ccccc4)cc3n3cnnc23)CC1 | -6% (active)
43 | Cn1nnnc1SCCNCc1ccccc1OCc1ccc(Cl)cc1Cl | 56% (inactive)
44 | CCCCN(C)CCCNC(=O)c1cc(-c2cccnc2)nc2ccccc12 | 77% (inactive)
45 | O=C(CN1c2ccccc2S(=O)(=O)c2ccccc21)Nc1ccccc1Cl | 65% (inactive)
46 | CCCCNC(=O)C1CCN(S(=O)(=O)CCC)CC1 | 83% (inactive)
47 | O=C(CSc1nc2ccccc2n1CC(=O)Nc1ccc(F)cc1F)Nc1ccc(F)cc1 | 72% (inactive)
48 | Cc1ccccc1Nc1c(-c2ccc(Br)o2)nc2ccc(Cl)cn12 | 10% (active)
49 | CC(Oc1ccccc1F)C(=O)N1CCC(c2nc3ccccc3o2)CC1 (stereo not given) | -18% (active)
50 | COc1ccc(CNS(=O)(=O)c2ccc(F)c(C(=O)Nc3c(C)cc(C)cc3C)c2)cc1 | 80% (inactive)
51 | CCOC(=O)c1cnc2c(C)cc(Cl)cc2c1NCCc1ccc(OC)c(OC)c1 | 48% (inactive)
52 | COc1ccc(CCC(=O)NC2CC(=O)N(c3ccc(OC)cc3)C2)cc1 (stereo not given) | 79% (inactive)
53 | Cc1ccc(S(=O)(=O)NCC(c2ccc(N(C)C)cc2)N2CCc3ccccc32)cc1C (stereo not given) | 129% (inactive)
54 | Cc1ccc(CNC(=O)CSCc2nc(-c3cccc(C)c3)oc2C)cc1 | -1% (active)
55 | Cc1ccc(Nc2nc3ccccc3c3nncn23)cc1C | 3% (active)
56 | CCN1CCN(C(C)C(=O)NC(c2ccccc2)c2ccccc2)CC1 (stereo not given) | 113% (inactive)
57 | O=C(CN1CCC(n2cnc3cc(F)ccc32)CC1)Nc1ccccc1Br | 108% (inactive)
58 | Cc1ccc(OCc2cc(=O)n3c4c(sc3n2)CCCC4)cc1C | 80% (inactive)
59 | Fc1cccc(-c2nnn3c2nc(NC2CCCCC2)c2ccccc23)c1 | 85% (inactive)
60 | COc1cc(O)ccc1-c1nc2cc(C)ccn2c1Nc1ccccc1C | 73% (inactive)
